# Results published in PubChem BioAssay AID686970 (National Center for Advancing Translational Sciences (NCATS), 2013).
# Screen size: about 360,000 compounds; about 6,000 (1.7%) were called active. Inconclusive results (about 8%) are left out. The sample holds actives, similar compounds and a random draw of the others, so the mix is not that of the screen. A number with no mark means an inactive call. The call rests on the fitted dose curve; in most records, active means well fitted cell-killing curve with a large enough effect; inconclusive means small, poorly fitted or top-dose-only effect, or effect the other way; inactive means flat fitted curve, though single readings scatter.
# Test: qHTS for induction of synthetic lethality in tumor cells producing 2HG: qHTS for the HT-1080-NT fibrosarcoma cell line;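 further: NT is the 2HG producing partner of a matched IDH1 knockdown line; nearly all actives have a fitted effect of over 55% in size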;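 on activity, negative = less viability: 0% = DMSO-treated cells and -100% = media-only wells without cells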
# Conditions: HT-1080-NT fibrosarcoma viability, CellTiter-Glo ATP luminescence, 48 h; series mostly up to 46.1 µM; activity, negative = less viability: at the top concentration
# Outline: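 Toxicity toward the 2HG-producing NT line was scored as %Activity, normalised to DMSO and no-cell wells, from CellTiter-Glo luminescence after 48 hours' treatment.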
# Potency means the concentration at half of the fitted maximal effect.
Compound,"activity, negative = less viability [%]",Potency
COc1ccc([C@H]2C[C@@H](n3cc(COC(=O)c4ccccc4)nn3)[C@H](O)CN2C(=O)c2cccs2)cc1,-16.2,–
COC(=O)CCCCC1=CCC2C(=O)C=C(O)C2C1 (stereo not given),6.86,–
CCn1c(=S)[nH]c2sc3c(c2c1=O)CCCCC3,-29.9,–
O=C(c1ccccc1)N1CCN(c2cc(-c3ccccc3)nc3cc(-c4cccc(Cl)c4)nn23)CC1,3.77,–
CC1(C)CCSC(/C=C/c2ccccc2)=N1,–,23.1 µM (active)
CC1(Oc2ccc(Cl)cc2)CCN(Cc2csc3ccccc23)C1 (stereo not given),10.5,–
CCOc1ccc(C2C(C(=O)NC)=C(C)Nc3nc4ccccc4n32)cc1OC (stereo not given),21.5,–
Cc1ccc(-c2nc3c(Cl)cc(C(F)(F)F)cn3c2Cc2cccc(Cl)c2)cc1,14,–
COCCCN1C(=O)C(CC(=O)NCc2cccs2)CC(C(=O)N2CCOCC2)=C1C (stereo not given),13.1,–
Cc1cc(C)c2c(=O)n3c(nc2c1)C(CC(C)C)NC(=O)c1cc2ccccc2cc1-3 (stereo not given),4.37,–
COc1ccccc1NC(=O)[C@H](COCc1ccccc1)NC(=O)OC(C)(C)C,6.66,–
CC(C)C[C@H]1CNC(=S)N1C[C@H]1CCCN1C[C@H](Cc1ccc(O)cc1)N1C[C@H](Cc2ccc(O)cc2)N(CC2CCCCC2)C1=S,–,20.6 µM (active)
O=C(Nc1ccccc1)c1ccccc1Br,-0.814,–
CCCCCCNC(=O)O[C@H]1CN(C(=O)OC(C)C)N(C(=O)OC(C)C)[C@@H]2CN(S(=O)(=O)c3ccc(C)cc3)C[C@]12O,–,20.6 µM (active)
COc1ccc2c(CC(=O)N3CCc4cc(OC)c(OC)cc4C3)coc2c1,2.88,–
CC(C)c1cc(C(=O)NC2CCCCCC2)c2ccccc2n1,-7.58,–
CN1CCN(c2ccc3c(c2)OC[C@H](Cc2ccccc2)NS3(=O)=O)CC1,9.78,–
CC(C)CNC(=O)C1(C)CCCN1C(=O)CSc1ccccc1 (stereo not given),20.3,–
CCNC(=O)c1ccc(OCC(=O)Nc2ccc(F)cc2)c(OC)c1,6.01,–
CC(C)CCNC(=O)c1[nH]c(C(F)(F)F)nc1-c1ccccc1,0.202,–
O=C(Nc1cc(C(F)(F)F)ccc1Cl)C(=O)N1CCCCC1,20.2,–
c1ccc(CNCc2ccc(CNCc3ccccc3)cc2)cc1,-20.6,–
Cc1cc(NC(=O)/C=C/C(=O)N(c2ccccc2C)C(C(=O)NC2CCCC2)c2ccc(F)cc2)no1 (stereo not given),–,11.2 µM (active)
Nc1ncnc2c1ncn2[C@@H]1O[C@H](C(=O)N2CCSC2)[C@@H](O)[C@H]1O,19.5,–
Clc1cccc(Cl)c1OCCOCCNCc1ccccc1,-2.39,–

Compound,"activity, negative = less viability [%]",Potency
O=C(NCc1ccccc1)C1c2ccccc2OCC(=O)N1CCCN1CCOCC1 (stereo not given),18.4,–
COc1cccc(-n2c(SCC(=O)NC3CCCCC3)nc3n[nH]c(C)c3c2=N)c1,–,14.6 µM (active)
COC(=O)Cn1cc(/C=C/[N+](=O)[O-])c2ccccc21,–,18.4 µM (active)
O=C(COC(=O)c1ccccc1C(=O)N1CCN(c2ccccc2)CC1)NCc1ccccc1,11.1,–
O=C(NCCc1ccccc1)c1cccc(NC(=O)c2ccccc2)c1,-7.31,–
Cc1cc(C)nc(SCc2ccccc2C#N)n1,-13.3,–
CCCOc1ccc(F)cc1-c1cc(C(=O)Nc2ccc(F)cc2)[nH]n1,-17,–
Oc1ccc(-c2nc3ccccc3nc2-c2ccc(O)cc2O)c(O)c1,-11.5,–
CCc1nnc(NC(=O)c2cc(S(=O)(=O)N3CCCCC3)ccc2C)s1,4.89,–
CC(C)c1ccc2c(c1)c(SC(C)(C)C)c(CC(C)(C)C(=O)O)n2Cc1ccc(Cl)cc1,–,13 µM (active)
COc1ccc(CCNC(=O)Cc2ccc(C)cc2)cc1OC,2.44,–
Cc1ccn2c(-c3csc(Nc4ccc(C(=O)O)cc4)n3)c(C)nc2c1,-23.2,–
Cc1cccc(NS(=O)(=O)c2ccc(-c3cnc(C4CC4)o3)cc2)c1,–,5.17 µM (active)
O=C1NC[C@@H](CCCCN2CCN(CCc3ccc(O)cc3)C(=O)C2=O)N(CC2CCCCC2)C1=O,2.04,–
Cc1ccc(NC(=S)N(CCN2CCCCC2)Cc2ccco2)cc1C,-4.57,–
N#CCSc1nc(-c2ccccc2)nc2ccc(F)cc12,-0.769,–
CC(C)c1cc(CN2CCOCC2)cc(C(C)C)c1O,2.87,–
CC1CC(C)CN(CCCNC(=O)Cn2ncc3c([nH]c4ccccc43)c2=O)C1 (stereo not given),5.3,–
Cc1ccc(NC(=S)NCCc2ccc(Cl)cc2)c(C)c1,-19,–
CC(=O)C1C(c2cccc(Oc3ccccc3)c2)NC(=O)NC1(O)C(F)(F)F (stereo not given),-1.76,–
COc1cccc(OCC(=O)NCCS(=O)(=O)N2CCN(c3ccccc3)CC2)c1,8.66,–
CCc1nc2ccc(C(=O)Nc3ccc(OC)c(OC)c3)cn2c1N(C)C(=O)c1cccc(OC)c1,21.7,–
COc1ccc(CNC(=O)C2CCCC2)cc1,14.5,–
CCS(=O)(=O)Nc1ccc(C2=NN(C(C)=O)C(c3cccs3)C2)cc1 (stereo not given),–,23.1 µM (active)
COc1ccc(NS(=O)(=O)c2ccc(N3CCOCC3)c(NC(=O)/C=C/C(=O)O)c2)cc1,10.2,–
